Assay outcomes as filed in PubChem BioAssay.
miR-122 sensor – miR-122 Renilla sensor signal increase in Huh7, primary screen, miR-122 inhibitor project, cell-based, single point, plate reader | Huh7 miR-122 Renilla luciferase sensor, 48 h; neutral wells = 0, positive control = 100 | activation (reporter increase), % at 12.5 µM | actives 0.3% (n = 340,000) | AID 602342, 2012;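 active means mean replicate activation score at least 90 and every replicate individually at or above 90; inconclusive means only one of the two criteria met; inactive means neither criterion met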;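 further: higher luciferase means less miR-122 activity so hits act as miR-122 inhibitors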
esBAF inh – Bmi1 luciferase reporter increase in mESCs, primary screen, esBAF inhibitor project, mouse ES cells, Bmi1 luciferase knock-in, single point; 24 h; 100% = twice the neutral-well signal; reporter increase, % at 12.5 µM; actives 2% (n = 350,000); AID 602393, 2012; in the data active means activation above about 40%; inconclusive means no clear call, values can overlap the other calls;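 further: a rise in the Bmi1 reporter signal indicates esBAF inhibition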
Wnt act – Wnt/beta-catenin pathway activators, primary screen, cell-based, plate reader, single point | Wnt/beta-catenin reporter cell assay, activator | activation, % at 9.35 µM | actives 1.2% (n = 300,000) | AID 743398, 2014; in the data active means activation above about 30%, passing the limit was not always enough; inconclusive means no clear call, values can overlap the other calls
MITF act – activators of MITF-driven TRPM1 promoter reporter, primary screen, cell-based, SK-MEL-5, luciferase, single point; SK-MEL-5 TRPM1-promoter luciferase, 24 h; % of positive control, neutral wells = 0; activation, % at 12.5 µM; AID 588334, 2011; actives 0.75% (n = 300,000);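 active means mean activation of at least 80% with every replicate also reaching 80%; inconclusive means mean reaches 80% but some replicate falls short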
HIV Env fusion – inhibitors of HIV-1 Env-driven cell-cell fusion, primary screen, HeLa-JRFL effector, CEM21 target cells, luciferase | actives 1.1% (n = 360,000) | AID 651610, 2012 | inhibition, % at 12.3 µM;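 active means mean replicate inhibition score of at least 50 and every replicate individually at or above 50; inconclusive means only one of the two criteria met; inactive means mean below 50 and not all replicates reaching 50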
Large screens that a line does not name were inactive; ! = not active in a repeat; [ ] = another dose, or the depositor's remark. An excerpt weighted towards active compounds, which were near 3.4% of everything screened.

Cc1ccnc(SCC(=O)c2cccs2)n1	Wnt act 44, MITF act 93 (no result: miR-122 sensor, esBAF inh)
COc1ccc(NC(=O)Nc2ccc3c(c2)C(=O)N([C@H](C)CO)C[C@H](C)[C@H](CN(C)C(=O)NC(C)C)O3)cc1	none (no result: Wnt act, MITF act)
CCn1c(C(=O)N2CCCC(C(=O)NCCc3ccc(C)cc3)C2)cc2sccc21 (configuration not stated)	none (no result: Wnt act, HIV Env fusion)
O=C(Nc1ccccc1F)C(=O)Nc1cccc2ccccc12	esBAF inh 62 (no result: MITF act)
COc1ccc(S(=O)(=O)N(C)C[C@@H]2Oc3cc(Br)ccc3S(=O)(=O)N([C@H](C)CO)C[C@@H]2C)cc1	HIV Env fusion 57! (no result: MITF act)
O=C(Nc1sc2c(c1C(=O)O)CCCCC2)c1ccco1	miR-122 sensor 208 (no result: Wnt act, MITF act)
CC(=O)Nc1ccc(/C=N/Nc2nc3ccccc3s2)cc1	Wnt act 57.4
CC(=O)c1ccc(NC(=O)c2noc3c2CCCCC3)cc1	MITF act 89 (no result: Wnt act)
C[C@H]1CN([C@@H](C)CO)S(=O)(=O)c2ccc(-c3ccncc3)cc2O[C@H]1CN(C)C(=O)C1CCC1	none (no result: esBAF inh, Wnt act, MITF act)
Nc1ccc2nc(-c3cccs3)[nH]c2c1	esBAF inh 44.2 (no result: HIV Env fusion)
COc1ccc(C(=O)Nc2nc3ccccc3[nH]2)cc1	none
O=C(c1ccc(Br)cc1)c1cn[nH]c1-c1ccccc1O	none (no result: miR-122 sensor)
NC(=O)CSc1nc(N)c2c3c(sc2n1)CCCCC3	esBAF inh 55 (no result: Wnt act, MITF act)
N=c1ccn2c(n1)O[C@H]1[C@H](O)[C@@H](CO)O[C@H]12	none (no result: miR-122 sensor)
O=C(Cc1ccccc1)Nc1ccc(NC(=O)c2ccccc2)nc1	esBAF inh 56
CO[C@H]1CN(C)C(=O)c2ccc(NC(=O)C3CCCC3)cc2OC[C@@H](C)N(C(C)=O)C[C@H]1C	none (no result: miR-122 sensor, Wnt act, MITF act, HIV Env fusion)
C[C@@H]1CN([C@H](C)CO)C(=O)c2cc(NC(=O)Cn3cnnn3)ccc2O[C@H]1CN(C)C(=O)Nc1cccc2ccccc12	none (no result: Wnt act, MITF act, HIV Env fusion)
COc1ccc(CN(C)C[C@H]2OCCCC[C@@H](C)Oc3ccc(NC(=O)Nc4cccc5ccccc45)cc3C(=O)N([C@H](C)CO)C[C@H]2C)cc1	none (no result: Wnt act, MITF act)
CS(=O)(=O)N1CCCCC1c1cc(C(=O)Nc2cccc3c2CCCC3)no1 (configuration not stated)	none (no result: MITF act)
O=C(Nc1ccc(CN2CCOCC2)cc1)c1cc2ccccc2o1	MITF act 105 (no result: Wnt act, HIV Env fusion)
CCOC(=O)Cn1c(S(=O)(=O)Cc2ccc(Cl)cc2)nc(-c2ccccc2)c1-c1ccccc1	HIV Env fusion 114 (no result: Wnt act)
CC1CCCCN1C(=S)NCCc1ccccc1 (configuration not stated)	Wnt act 37 (no result: MITF act)
CCOC(=O)c1ccc(N=c2scc(C)n2CC)cc1	esBAF inh 58, Wnt act inconclusive
COc1ccc(CN(C)C[C@H]2Oc3ccc(NC(=O)Nc4ccc(C(F)(F)F)cc4)cc3C(=O)N([C@@H](C)CO)C[C@H]2C)cc1	none (no result: Wnt act, MITF act)
CCOc1ccc(C(=O)N2CCN(c3cccc(Cl)c3)CC2)cc1	none (no result: miR-122 sensor, esBAF inh)
O=C(Nc1ccc(Cl)c(Cl)c1)c1ccc(Cn2cc(Cl)cn2)cc1	esBAF inh 69
CCOC(=O)C(=NC(C)C)NNc1cc(Cl)ccc1Cl	Wnt act 40 (no result: miR-122 sensor, esBAF inh)
S=c1[nH]nc(-c2ccncc2)n1/N=C/c1cn(-c2ccccc2)nc1-c1ccccc1	Wnt act 36.7 (no result: esBAF inh, MITF act)
c1csc(C2Nc3ccccc3-c3nc4ccccc4n32)c1 (configuration not stated)	Wnt act 80 (no result: miR-122 sensor, esBAF inh)
COc1ccc(Br)c(C(=O)OCc2cc(=O)oc3cc(C)ccc23)c1	none
CC(C)CCNC(=O)C1CC(c2cccc([N+](=O)[O-])c2)=NO1 (configuration not stated)	none (no result: miR-122 sensor)
C[C@@H]1CN([C@H](C)CO)S(=O)(=O)c2ccc(-c3cccnc3)cc2O[C@@H]1CN(C)C(=O)C1CC1	none (no result: esBAF inh, Wnt act, MITF act)
COCC(=O)N(C)C[C@H]1Oc2cc(C3=CCCCC3)ccc2S(=O)(=O)N([C@H](C)CO)C[C@@H]1C	none (no result: Wnt act, MITF act)
Cc1cc(CSc2ccccc2)ccc1NC(=O)c1ccc(CN2CCOCC2)cc1	HIV Env fusion 68 (no result: miR-122 sensor, esBAF inh, Wnt act)
COc1ccc(CN(C)C[C@@H]2OCCCC[C@@H](C)Oc3ccc(NS(=O)(=O)c4cn(C)cn4)cc3C(=O)N([C@H](C)CO)C[C@@H]2C)cc1	none (no result: Wnt act, MITF act)
C[C@H](CO)N1C[C@H](C)[C@H](CN(C)Cc2ccc(C(=O)Nc3ccccc3N)cc2)Oc2c(NC(=O)c3ccc(-c4nccs4)cc3)cccc2C1=O	none (no result: Wnt act, MITF act)
C[C@H](CO)N1C[C@H](C)[C@H](CN(C)S(=O)(=O)c2ccc(Cl)cc2)OCCCC[C@H](C)Oc2ccc(NS(=O)(=O)c3ccccc3)cc2C1=O	none (no result: Wnt act, MITF act)
CC(=O)CCSc1ncnc2sc(-c3ccccc3)cc12	esBAF inh 76.6, Wnt act 43.2
CO[C@H]1CN(C)C(=O)c2cc(NC(=O)C3CC3)ccc2OC[C@H](C)N(C(=O)CN(C)C)C[C@@H]1C	none (no result: Wnt act, MITF act, HIV Env fusion)
CC(C)(C)c1ccc(OCc2ccc(C(=O)NCc3cccnc3)o2)cc1	esBAF inh inconclusive, Wnt act 51
COCCNC(=O)CSc1nc2ccccc2c(=O)n1CC1CCCO1 (configuration not stated)	miR-122 sensor 286 (no result: Wnt act, MITF act)
CCN(CC)S(=O)(=O)c1ccc(NS(=O)(=O)c2ccc(C)c(C)c2)cc1	miR-122 sensor 183 (no result: MITF act)
Cc1noc(C)c1NC(=O)Nc1ccc2c(c1)C(=O)N([C@@H](C)CO)C[C@@H](C)[C@H](CN(C)Cc1ccncc1)OCCCC[C@H](C)O2	none (no result: Wnt act, MITF act)
O=[N+]([O-])c1cccc(COc2ccc(CN3CCOCC3)cc2)c1	MITF act 111
Cc1cccc(C)c1NC(=O)CN(C)C(=O)c1ccc(COc2ccccc2)cc1	esBAF inh 43
CCC(=O)N1CCN(c2ccc(NC(=O)c3cc4ccccc4o3)cc2)CC1	none (no result: Wnt act, HIV Env fusion)
CC(=O)c1cnc2c(-c3ccc(Cl)cc3)cnn2c1C	esBAF inh 75 (no result: Wnt act)
COc1ccccc1C(=O)Nc1nc2cc3c(cc2s1)OCCO3	none (no result: Wnt act, HIV Env fusion)
C[C@H](CO)N1C[C@H](C)[C@H](CN(C)C(=O)c2ccccc2F)Oc2cc(-c3ccccc3)ccc2S1(=O)=O	none (no result: Wnt act, MITF act)
CCC(=O)N1[C@@H]2Cn3c(ccc(-c4ccccc4)c3=O)[C@H]1[C@@H](C(=O)N(C)C)[C@@H]2CO	none (no result: Wnt act, MITF act, HIV Env fusion)
Cc1ccc2c(COC(=O)c3ccc(C)c(C)c3)cc(=O)oc2c1	esBAF inh 45.6
C[C@@H]1CCCCO[C@H](CN(C)CC2CC2)[C@H](C)CN([C@@H](C)CO)C(=O)c2cc(NC(=O)c3ccncc3)ccc2O1	none (no result: Wnt act, MITF act)
Cc1noc(C)c1COC(=O)c1cc(C)n(-c2ccccc2)c1C	esBAF inh 80.3 (no result: Wnt act, MITF act)
COc1ccc(NC(=O)C(=O)NCC2CCCN2S(=O)(=O)c2cccs2)cc1 (configuration not stated)	HIV Env fusion 83
COCC(=O)N(C)C[C@H]1Oc2cc(C3=CCCCC3)ccc2S(=O)(=O)N([C@@H](C)CO)C[C@H]1C	none (no result: Wnt act, MITF act)
CC=Cc1ccc2n(c1=O)C[C@H]1[C@H](CO)[C@@H](C(=O)NCc3ccccn3)[C@@H]2N1CCC (mixture of isomers)	none (no result: Wnt act, MITF act, HIV Env fusion)
Oc1ccc(-c2nc3ccccc3s2)c(O)c1	Wnt act 58 (no result: miR-122 sensor, esBAF inh)
C=CCSc1nnc(-c2sc(-c3ccccc3)nc2C)n1C	Wnt act 33.1 (no result: miR-122 sensor, esBAF inh, MITF act)
